Screens deposited in PubChem BioAssay by National Center for Advancing Translational Sciences (NCATS).
Pol iota inh: inhibitors of human DNA polymerase iota; 1% of 390,000 active; Potency, µM (top dose mostly 115 µM), without a hit: at the highest dose activity, negative = inhibition, actives largely listed as inhibitors; Pol iota fluorescent replication assay, 10 min; AID 588590
Target sequence (Q9UNA4 whole entry, looked up): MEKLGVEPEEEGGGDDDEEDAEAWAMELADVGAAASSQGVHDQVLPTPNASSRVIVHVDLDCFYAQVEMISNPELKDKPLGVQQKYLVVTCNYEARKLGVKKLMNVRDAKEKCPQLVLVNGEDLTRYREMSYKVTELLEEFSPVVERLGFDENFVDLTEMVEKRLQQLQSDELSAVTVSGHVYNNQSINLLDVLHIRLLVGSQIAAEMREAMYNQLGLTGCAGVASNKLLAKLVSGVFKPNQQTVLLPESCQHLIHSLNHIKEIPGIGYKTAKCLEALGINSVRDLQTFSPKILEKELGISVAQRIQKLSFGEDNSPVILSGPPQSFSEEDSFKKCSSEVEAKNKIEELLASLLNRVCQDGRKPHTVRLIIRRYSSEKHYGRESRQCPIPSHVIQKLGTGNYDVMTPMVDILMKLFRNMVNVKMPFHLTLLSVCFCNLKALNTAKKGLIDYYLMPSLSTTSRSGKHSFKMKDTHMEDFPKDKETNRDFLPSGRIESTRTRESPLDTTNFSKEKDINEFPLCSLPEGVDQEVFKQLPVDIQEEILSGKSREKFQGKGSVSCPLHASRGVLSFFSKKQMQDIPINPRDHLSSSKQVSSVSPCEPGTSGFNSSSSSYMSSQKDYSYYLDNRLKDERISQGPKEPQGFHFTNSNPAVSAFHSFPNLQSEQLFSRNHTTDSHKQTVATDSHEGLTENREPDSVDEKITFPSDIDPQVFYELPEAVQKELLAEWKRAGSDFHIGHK
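Pol iota at 10 nM preincubated 15 min with compounds at room temperature; reaction started with fluorescent substrate, 50 nM final. Fluorescence read kinetically at 0 and 10 min; buffer-only wells as negative control.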
POLB inh: inhibitors of human DNA polymerase beta | 1.3% of 340,000 active | Pol beta primer extension/strand displacement, fluorescence kinetic | AID 485314 | Potency, µM (top dose mostly 114 µM), inactives show at the top dose activity change, negative = inhibition, actives largely listed as inhibitors | P06746; also: % is scaled to controls: 0 for no effect and ±100 for the full control effect
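Pol beta (10 nM) and compounds were preincubated 15 min at room temperature, then 50 nM substrate (final) started primer extension/strand displacement. Reads were taken at 0 and 10 min; concentration-response data were fitted to a four-parameter Hill equation.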
L3MBTL1 block: blocks human L3MBTL1 | AID 485360 | Q9Y468 | AlphaScreen L3MBTL1–H3K9me1 peptide binding | 0.66% of 230,000 active | Potency, µM (highest dose often 57.1 µM), without a hit: at the top dose activity, negative = inhibition, actives largely listed as inhibitors; also: % is scaled to controls: 0 for no effect and ±100 for the full control effect; nearly all actives have a fitted effect of over 60% in size
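First, the protein-peptide complex forms for 30 min at room temperature (L3MBTL1 50 nM, biotinylated H3K9me1 peptide 75 nM). Next, compounds are pin-transferred and incubated 30 min. Finally, AlphaScreen beads are added and read after 30 min.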
APE1 inh-1: blocks human APE1 abasic DNA cleavage; P27695; recombinant APE1, TAMRA/BHQ-2 abasic DNA cleavage fluorescence; Potency, µM (doses to about 65.8 µM), inactives show at the highest dose activity change, negative = inhibition, usual class: inhibitors; 0.35% of 350,000 active; AID 2517;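 also: plate controls were vehicle for no effect and reference inhibitor for full effect; nearly all actives have a fitted effect of over 55% in size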
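APE1 at 0.75 nM final was preincubated with compound 15 min at room temperature, then 50 nM double-stranded THF abasic-site substrate (5'-TAMRA/3'-BHQ-2) was added. Fluorescence (ex 525/em 598 nm) was read kinetically; third-minus-first read gave activity.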
POLK inh: blocks human DNA polymerase kappa activity; Q9UBT6; purified Pol kappa, fluorescent DNA synthesis assay, 10 min; Potency, µM (top dose mostly 107 µM), for inactives: top-dose activity, negative = inhibition, actives largely listed as inhibitors; 0.53% of 400,000 active; AID 588579; also: % is scaled to controls: 0 for no effect and ±100 for the full control effect
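50 nM final substrate added after 15 min RT preincubation of 10 nM Pol kappa with compound; fluorescence read at 0 and 10 min.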
POLH inh: blocks human DNA polymerase eta activity; Q9Y253; recombinant Pol eta, fluorescent DNA replication assay; Potency, µM (titrated, usually from 114 µM), for the others: at the top dose activity change, negative = inhibition, hits mostly inhibitors; 1.2% of 390,000 active; also: % is scaled to controls: 0 for no effect and ±100 for the full control effect
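Pol eta (10 nM) was preincubated with compounds for 15 min at room temperature, after which fluorescent replication substrate (50 nM final) was added to start the reaction. Fluorescence was read kinetically at 0 and 10 min.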
APE1 dye cs: displaces fluorescent dye from DNA, flagging APE1 artifacts | shares compounds with APE1 inh-1 | DNA fluorescent dye displacement counterscreen, fluorescence | Potency, µM (series often up to 28.5 µM), inactives show at the highest dose activity change, negative = inhibition, most hits filed as inhibitors | 7% of 480 active | AID 2564;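 also: loss of thiazole orange fluorescence as the dye is displaced from duplex DNA; 0% = ThO with dsDNA and no compound and -100% = ThO without dsDNA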
EndoIV counter: counter-screen for APE1 inhibitors: inhibitors of E. coli endonuclease IV; Potency, µM (doses to about 27.1 µM), inactives show at the top dose activity change, negative = inhibition, hits mostly inhibitors; AID 2565; E. coli Endo IV, fluorogenic AP-site DNA cleavage; 4% of 560 active; shares compounds with APE1 inh-1;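 also: plate controls were uninhibited enzyme wells for no effect and no enzyme buffer wells for full effect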
APE1 inh-2: APE1 (human) endonuclease inhibition, confirmation | AID 2572 | shares compounds with APE1 inh-1 | 44% of 750 active | purified APE1, fluorogenic abasic-site DNA cleavage | Potency, µM (series often up to 57.1 µM), inactives show at the top dose activity change, negative = inhibition, actives largely listed as inhibitors; also: % is scaled to controls: 0 for no effect and ±100 for the full control effect; nearly all actives have a fitted effect of over 30% in size
APE1 FP: APE1 (human) DNA binding inhibition, fluorescence polarization. APE1 binding to TAMRA-labelled double-stranded DNA, fluorescence polarization displacement. shares compounds with APE1 inh-1. 7% of 480 active. Potency, µM (series often up to 28.5 µM), without a hit: at the top dose activity, negative = inhibition, hits mostly inhibitors; also: % is scaled to controls: 0 for no effect and ±100 for the full control effect
An asterisk follows results filed as active; u = inconclusive; x = not tested or not shown; ! = not active in a repeat; [ ] = remark or other dose. Sampled rows, rich in hits. Any-hit rate of the full collection: about 2.5%. Calls follow the shape of the dose curve; as a rule, active = well fitted curve in the direction sought with a large enough effect; inconclusive = small, poorly fitted or top-dose-only effect, or another doubt; inactive = no such curve, though single readings can be large; an effect the other way counts as inactive or inconclusive. Potency is read from the fitted curve at half-maximal effect.

SMILES | Pol iota inh | POLB inh | L3MBTL1 block | APE1 inh-1 | POLK inh | POLH inh | APE1 dye cs | EndoIV counter | APE1 inh-2 | APE1 FP
O=[N+]([O-])c1ccc(N2CCCC2)c([N+](=O)[O-])c1 | x | x | x | x | x | -5.5% | x | x | x | x
COc1ccc(/C=N/Nc2nnc(C)n2N)cc1OC(C)=O | u | -23.0% | x | 2.9% | -11.7% | -1.3% | x | x | x | x
Cc1ccc2c(CC(=O)Nc3ccc(S(=O)(=O)Nc4nc(C)cc(C)n4)cc3)coc2c1 | -0.1% | -2.6% | x | x | -28.6% | -8.4% | x | x | x | x
O=C(O)c1cccc(NC(=S)NC(NC(=O)c2cccc([N+](=O)[O-])c2)C(Cl)(Cl)Cl)c1 (stereo not drawn) | 11.2% | u | x | u | -8.5% | 56.2µM* | x | x | u | x
CCCOc1ccccc1-c1nc2n[nH]nc2c(=O)[nH]1 | 13.0%[58.9 µM] | 17.1%[57.1 µM] | x | -5.4% | -6.0%[60.1 µM] | -1.1%[57.1 µM] | -6.6%[57.1 µM] | 7.7%[57.1 µM] | 0.9% | 22.3%[57.1 µM]
COC(=O)c1cc(=O)c(O)c2c(O)c(O)ccc2c1 | x | x | x | 1.26µM* | 1.12µM* | x | x | -17.1%[57.1 µM] | 7.08µM* | x
Cc1nc2ccc3nc(NC(=O)c4ccc5c(c4)OCCO5)sc3c2s1 | u | 26.6% | -13.1% | -2.7% | u | -16.8% | x | x | u | x
CC(=O)N1CCN(c2nc(-c3ccco3)c3c(c2C#N)CC(C)(C)SC3)CC1 | 1.2% | -3.5% | -2.3% | 1.2% | -16.8% | u | x | x | x | x
COc1cccc(-c2cncnc2NCc2cccs2)c1 | x | x | x | -2.2% | 0.0%[60.1 µM] | x | x | x | x | x
OC[C@@H](O)[C@H](O)[C@H](O)[C@@H](O)CO | x | x | x | 11.2% | x | x | x | x | x | x
OCCN(Cc1ccccc1)Cc1cccc(Cl)c1Cl | 17.6% | 6.5% | -0.1% | -5.7% | -4.9% | -5.7% | x | x | u | x
CCN(CC)S(=O)(=O)c1ccc(C(=O)OCC(=O)NCc2ccco2)cc1 | u | u | -22.4% | u | u | u | x | x | x | x
Cc1ccc(C)n1Cc1ccc(C(=O)O)cc1 | 0.708µM* | 2.82µM* | u | 3.55µM* | 1.26µM* | -98.4% | x | x | 14.1µM* | x
Cc1ccc(C(=O)Nc2ccc(S(=O)(=O)O)c3cc(S(=O)(=O)O)cc(S(=O)(=O)O)c23)cc1NC(=O)c1cccc(NC(=O)Nc2cccc(C(=O)Nc3cc(C(=O)Nc4ccc(S(=O)(=O)O)c5cc(S(=O)(=O)O)cc(S(=O)(=O)O)c45)ccc3C)c2)c1 | 1.41µM* | 0.891µM* | x | 22.4µM* | 0.0316µM*! | 0.224µM* | x | 14.1µM* | 8.91µM* | x
CCCCC1=CC2=C(c3ccco3)C(=O)C(C)(OC(=O)c3ccc(OC)cc3)C(=O)C2=CN1Cc1ccco1 (stereo not drawn) | 3.98µM* | 10µM* | x | 7.08µM* | 50.1µM* | -14.8% | -9.5% | -3.3% | u | -4.2%
CCOC(=O)C1=C(C)NC(=O)NC1c1ccco1 (stereo not drawn) | 44.7µM* | 35.5µM* | u | u | u | 79.4µM* | 0.4% | 7.0% | u | -11.2%
